# Source: PubChem (several laboratories)
# Shown are actives, neighbours in structure and some others; about 1.5% of the full set was active somewhere.
# ANO1 block – mouse TMEM16A channel inhibition, primary screen; Q8BHY3; HEK293 TMEM16A/YFP iodide influx fluorescence, ionomycin; normalized B-score (activity score, 25-100; higher = stronger inhibition) at 10 µM; 310,000 compounds, 1.2% hits;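 active = ratio plate-corrected score three or more library SD toward inhibition, starting fluorescence score within five deviations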;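 note: score derived from kinetic fluorescence span divided by baseline fluorescence per well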
# hiPSC survival – hiPSC single-cell survival enhancement. ATPlite luminescence; 100% = ROCK inhibitor wells, 0% = DMSO. survival enhancement, % at 20 µM. 360,000 compounds, 0.044% hits; in the data active = survival enhancement above about 18%;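 note: cells exposed to compounds for 16 hours before the ATP read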
# ANO1 activ – activators or potentiators of mouse TMEM16A chloride channel; Q8BHY3; HEK293 TMEM16A/YFP-H148Q/I152L, iodide quench fluorescence; stronger effect = lower value; B-score at 10 µM; 340,000 compounds, 0.3% hits; AID 623877;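 active = fluorescence-ratio B-score plate-corrected deviation score at least 3 library SD below zero, with starting fluorescence score within 5 deviations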;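 note: channel opened by trigger with iodide after compound preincubation; score built on the fluorescence ratio of max minus min over baseline; more negative score means more quench and so TMEM16A activation or potentiation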
# ABCB6 inh 2 – human ABCB6 transporter inhibition. 360,000 compounds, 0.19% hits. K562-ABCB6 porphyrin accumulation, flow cytometry, 1 h; stronger effect = lower value. fluorescence ratio to DMSO, % at 10 µM. AID 602162. Q9NP58;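 active = fluorescence ratio to DMSO below 75%, the collection mean minus 3 SD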;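 note: signal is porphyrin accumulated inside mitochondria; 100% equals median channel fluorescence of DMSO control wells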
# DAGLB inhibitor – blocks human DAGLB lipase activity | AID 504411 | HEK293T DAGLB membrane lysate, EnzChek fluorogenic substrate | inhibition, % at 5.17 µM | 340,000 compounds, 0.059% hits | Q8NCG7; in the data active = inhibition above about 34%;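 note: 0% = enzyme with vehicle and 100% = wells lacking enzyme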
# ABCB6 blocker 1 – human ABCB6 transporter inhibition. 700 tested, under 10 active. K562-ABCB6 porphyrin accumulation, flow cytometry, 1 h; stronger effect = lower value. shares compounds with ABCB6 inh 2. ratio response (% of DMSO), % at 10 µM;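 active = repeat-averaged ratio response below 75% of DMSO, the collection mean minus 3 SD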;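 note: median porphyrin fluorescence at 575 nm with 488 nm excitation from mitochondria; lower ratio means less porphyrin signal so ABCB6 inhibition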
# * = called active by the depositor; i = inactive; · = no result given.
SMILES,ANO1 block,hiPSC survival,ANO1 activ,ABCB6 inh 2,DAGLB inhibitor,ABCB6 blocker 1
CCCN=Cc1sc2ccc(OCC)cc2c1O,i,-3,i,74*,1,104
CCCC(=O)Nc1ccc2c(c1)Cc1ccccc1-2,i,-1,i,73*,-5,99
Cc1ccc(S(=O)(=O)CCC#N)cc1,i,0,i,19*,1,97
CCCCn1cnc2c(cnn2-c2ccc(Cl)cc2)c1=O,i,-3,i,62*,-2,97
COc1ccccc1N1CCN(C(=O)c2ccc(COc3cccc4c3OC(C)(C)C4)cc2)CC1,i,0,i,91,-2,·
CCOC(=O)N1CCC(N2Cc3cccc(C(=O)NCc4ccccn4)c3C2=O)CC1,i,2,i,73*,0,99
O=C(O)c1ccc(S(=O)(=O)NCc2ccc3c(c2)OCO3)cc1,i,0,·,97,-1,·
CN(C)C1=NC[C@H](Cc2ccccc2)N1CC1CCCC1,i,-4,i,72*,-2,98
Cc1ccc(S(=O)(=O)N2CCN(C(=O)CN3CCOCC3)C2C(C)C)cc1 (stereo unspecified),i,0,i,59*,-1,102
Cc1cnc(NC(=O)Cc2ccc(S(=O)(=O)N3CCOCC3)s2)s1,·,1,i,106,-1,·
C[C@@H]1O[C@@H](OC[C@H]2O[C@@H](Oc3cc(O)c4c(=O)cc(-c5ccc(O)c(O)c5)oc4c3)[C@H](O)[C@@H](O)[C@@H]2O)[C@H](O)[C@H](O)[C@H]1O,·,3,i,103,-1,·
Oc1ccc2ccccc2c1N=Nc1ccccc1F,i,0,i,98,19,·
O=C(C1CCCC1)N1CCC(CO)(Cc2ccccc2Cl)CC1,i,-1,i,103,0,·
NC(=S)Cc1nc2n(n1)Cc1ccccc1-2,i,-1,i,70*,-1,99
COC(=O)[C@@H]1C[C@@]2(O)[C@H](O)[C@H](O)[C@H](O)C[C@H]2N1Cc1ccc(C(F)(F)F)cc1,i,2,i,72*,-1,100
COc1ccccc1S(=O)(=O)Cc1ccc(C(=O)NCc2ccccc2)o1,i,0,i,98,0,·
CCCS(=O)(=O)c1ncc(Cl)c(C(=O)Nc2ccc(S(=O)(=O)Nc3ncccn3)cc2)n1,i,0,i,103,2,104
CC(CNC(=O)c1ccc(C#N)cc1)NC(=O)c1ccc(C#N)cc1 (stereo unspecified),i,0,i,73*,1,101
COc1ccccc1C1CCN(Cc2cccc3ccccc23)CC1,i,0,i,68*,-14,99
Cc1cc(C(=O)COc2ccc(Br)cc2F)c(C)n1CC1CCCO1 (stereo unspecified),·,-2,·,71*,0,97
Cc1cccc(Cc2c(C)nc3c(C(=O)NCc4ccco4)cnn3c2C)c1,i,19*,i,88,-1,101
Cc1ccc2[nH]c(=O)c(CN(Cc3cccs3)Cc3nnnn3Cc3ccccc3)cc2c1,i,-1,i,40*,6,103
COc1cccc(NC(=O)N(Cc2ccco2)C(C)c2cccs2)c1 (stereo unspecified),i,1,i,73*,-3,106
COc1ccc(-c2cc(-c3ccccc3)nc(=O)[nH]2)cc1,i,-1,i,101,-2,·
CC(=O)Nc1ccc(NS(=O)(=O)c2ccc(-c3cnc(C4CC4)o3)cc2)cc1,i,0,i,98,-3,·
SMILES,ANO1 block,hiPSC survival,ANO1 activ,ABCB6 inh 2,DAGLB inhibitor,ABCB6 blocker 1
CNC(=O)c1c[nH]n2c(=O)c(Cc3ccccc3F)c(C)nc12,i,-1,i,107,2,116
Cc1ccccc1CN(C)C(=O)COC(=O)c1ccc2[nH]c(C)c(C)c2c1,·,1,i,80,0,·
CN(C)c1cccc(CNC(=O)c2csc([C@@H]3C[C@H](O)[C@@H](CO)O3)n2)c1,·,-2,·,96,·,·
CCN(CC(=O)NNC(=O)c1ccccc1)Cc1ccc(OC)c(F)c1,·,-5,i,96,-1,·
COc1cc2c(C(=O)N(C)c3ccc(F)cc3)cn(C)c(=O)c2cc1OC,i,-1,·,14*,1,99
COc1ccc(-n2ncc3c(=O)n(CC(=O)NC(C)C)cnc32)cc1,i,0,i,100,-1,·
CN(C)c1nc2c(c(=O)n(C)c(=O)n2C)n1Cc1ccccc1,i,0,i,97,-1,·
CC(=O)c1ccc(OCCCC(=O)Nc2cc(S(=O)(=O)N(C)C)ccc2C)cc1,i,0,i,99,-1,·
CC(c1ccco1)N(C(=O)c1cc(Cl)cc(Cl)c1)c1ccccn1 (stereo unspecified),i,0,i,91,-1,·
CN(C)c1ccc(-c2ccnc3c2CC(C)(C(=O)Nc2ccc(F)c(Cl)c2)O3)cc1 (stereo unspecified),·,8,·,96,·,101
COc1cc(NC(=O)c2sc3ncn(CC(=O)N4CCCCC4C)c(=O)c3c2C)cc(OC)c1OC (stereo unspecified),·,3,·,97,2,101
COCCn1cnc2c1c(=O)[nH]c(=O)n2Cc1ccccc1,i,0,i,99,4,·
CCOc1ccc2nc(SCC(=O)NCc3ccccc3OC)[nH]c2c1,i,1,i,72*,1,103
Cc1noc(C)c1CSc1ccc(Br)cc1,i,5,i,71*,-1,100
CCOC(=O)c1c(S(=O)(=O)NCC(=O)Nc2ccc(F)cc2F)c(C)n(C)c1C,i,0,i,99,-4,·
O=C(CN1CCOCC1)NNC(=O)c1ccc(Cl)cc1,·,4,i,97,0,·
CCCN(CCC)C(=O)c1ccc2c(c1)N(CC)C(=O)c1ccccc1S2(=O)=O,i,1,i,100,0,·
CCc1cccc(NC(=O)c2sc3nc4n(c(=O)c3c2C)CCC4)c1,i,0,i,94,-1,94
N#CC1=C(N)Oc2cc(O)ccc2C1c1cccnc1 (stereo unspecified),i,1,i,100,1,·
COc1ccc(N2CC(O)=C(c3nc(C)cs3)C2=N)cc1,i,-1,i,97,2,·
